{"source": "PubChem BioAssay AID1852", "about": "(Sanford-Burnham Center for Chemical Genomics, 2009)", "note": "Screen size: about 2,500 compounds; about 1,100 (44%) were called active. The set was probably picked from earlier hits. The list shows a part of the results. Unmarked numbers belong to inactive results.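 How the source made its calls: active means inhibition above 50% at 4 µM in the single-point screen; inactive means inhibition of 50% or less.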"}
{"assay": "blockers of TNF-a NF-kB luciferase induction – cell-based, HEK293T NF-kB-Luc, luminescence, selectivity assay for NOD1/NOD2 signaling inhibitor project, primary screen (AID 1852)", "conditions": "TNF-a induced, 14 h, at 4 µM, hits give high values"}
{"compound": "Nc1nc(CCl)nc(Nc2cccc3ccccc23)n1", "inhibition": "44.3%"}
{"compound": "O=C(/C(=C/c1ccc(Cl)cc1)c1nc2ccccc2[nH]1)c1ccccc1", "inhibition": "107% (active)"}
{"compound": "Cc1nc([N+](=O)[O-])c(Br)n1Cc1ccc(Cl)c(Cl)c1", "inhibition": "7.2%"}
{"compound": "N#C/C(=C(/O)COC(=O)COc1cccc(Br)c1)c1nc2ccccc2[nH]1", "inhibition": "33%"}
{"compound": "COc1ccc2cc3c(N)nn(C(=O)c4ccccc4Cl)c3nc2c1", "inhibition": "94.3% (active)"}
{"compound": "Cc1ccc(NC(=O)CSc2nc(C)c(Cc3ccccc3)c(=O)[nH]2)cc1", "inhibition": "20%"}
{"compound": "O=C(Nc1nnc(-c2ccc(F)cc2)o1)c1cccc([N+](=O)[O-])c1", "inhibition": "89.2% (active)"}
{"compound": "O=[N+]([O-])c1ccc(Oc2cccc(F)c2)c2ccncc12", "inhibition": "42.3%"}
{"compound": "O=C(NCc1ccccc1)C1CCCN1S(=O)(=O)c1ccc(F)cc1", "note": "(centres undefined)", "inhibition": "21.4%"}
{"compound": "COc1ccc(NC(=O)/C(Cl)=C(/Cl)S(=O)Cc2ccc(Cl)cc2)cn1", "note": "(centres undefined)", "inhibition": "89% (active)"}
{"compound": "C/C(=N\\NC(=O)c1ccc(Cl)cc1)c1ccc(Br)s1", "inhibition": "9.8%"}
{"compound": "COc1cc(C(=O)Nc2sc3c(c2C(=O)O)CCC(C)C3)cc(OC)c1OC", "note": "(centres undefined)", "inhibition": "40%"}
{"compound": "C/C(=N\\NC(=O)Cc1ccc(Cl)cc1)c1ccccn1", "inhibition": "101% (active)"}
{"compound": "Oc1ccc(/C=N/Nc2nccnc2Cl)c(O)c1", "inhibition": "39.8%"}
{"compound": "CCCCCCCn1ccc(=N)cc1", "inhibition": "20.9%"}
{"compound": "COc1cc(-c2cc(C(=O)Nc3ccc(N4CCOCC4)cc3)c3ccccc3n2)cc(OC)c1OC", "inhibition": "21.8%"}
{"compound": "COc1ccc(CNc2ncnc3sccc23)cc1OC", "inhibition": "50.2% (active)"}
{"compound": "O=C(/C(=C\\c1ccccc1)c1nc2ccccc2[nH]1)c1ccc(Cl)cc1", "inhibition": "94.9% (active)"}
{"compound": "CCOC(=O)c1c(-c2ccccc2)oc2cc(Br)c(O)c(C=O)c12", "inhibition": "50%"}
{"compound": "O=C(CCl)N=c1sccn1Cc1ccccc1Cl", "inhibition": "48.8%"}
{"compound": "CCN1/C(=C/c2ccc3ccccc3[n+]2CC)C=Cc2ccccc21", "inhibition": "67.3% (active)"}
{"compound": "CC1CCc2nc(NC(=O)CSc3nc4ccccc4o3)sc2C1", "note": "(centres undefined)", "inhibition": "12%"}
{"compound": "COc1ccc(-c2nn(-c3ccccc3)cc2/C=N/NC(=O)c2ccc(Br)o2)cc1", "inhibition": "94.1% (active)"}
{"compound": "COc1cccc(OCc2cc(C(=O)NCc3cnc4ccccn34)no2)c1", "inhibition": "4.4%"}
{"compound": "Cc1ccc(CC(=O)Nc2ccncc2)cc1", "inhibition": "38.6%"}
{"compound": "CC(=O)Nc1ccc(S(=O)(=O)Nc2ccc3c(c2)CCC3)cc1", "inhibition": "85% (active)"}
{"compound": "COc1ccc(N2CCN(C(=O)CCC(=O)N3CCOc4ccc(C)cc43)CC2)cc1", "inhibition": "40.5%"}
{"compound": "CCCCc1cc(=O)oc2cc(OCC(=O)Nc3cccnc3)c(Cl)cc12", "inhibition": "85.3% (active)"}
{"compound": "Cc1c(-c2ccccc2)oc2c(C(=O)N3CCN(c4ccc([N+](=O)[O-])cc4)CC3)cccc2c1=O", "inhibition": "60.9% (active)"}
{"compound": "COCC1CCCN(C(=O)c2cc(COc3ccc4ncccc4c3)on2)C1", "note": "(centres undefined)", "inhibition": "33.2%"}
{"compound": "CCS(=O)(=O)C1=NN2C(=N)/C(=C\\c3ccc(OCCOc4cccc(OC)c4)c(OC)c3)C(=O)N=C2S1", "inhibition": "-32.8%"}
{"compound": "Oc1nc(Nc2cccc(Cl)c2)sc1/C=C1\\C=Nc2ccccc21", "inhibition": "-12.4%"}
{"compound": "COc1cccc(C(=O)Oc2c(Br)cc(Br)cc2/C=N/NC(=O)c2cc(C)[nH]n2)c1", "inhibition": "71.1% (active)"}
{"compound": "CCOC(=O)c1csc(Nc2nc3ccc(F)cc3s2)n1", "inhibition": "106% (active)"}
{"compound": "CC(C)CC(=O)/C=C/n1c(=S)oc2ccccc21", "inhibition": "76.6% (active)"}
{"compound": "COC(CNC(=O)c1c[nH]c2ccc(S(=O)(=O)N3CCOCC3)cc2c1=O)OC", "inhibition": "9.8%"}
{"compound": "Cc1ccc(CS(=O)(=O)c2ccc(C(=O)N3CCN(c4ccccn4)CC3)cc2[N+](=O)[O-])cc1", "inhibition": "53% (active)"}
{"compound": "CCS(=O)(=O)c1ccc2oc(SCC(=O)NCc3ccccc3)nc2c1", "inhibition": "36.5%"}
{"compound": "O=C(Cc1ccc(Cl)cc1)Nc1ncc([N+](=O)[O-])s1", "inhibition": "16.3%"}
{"compound": "O=[N+]([O-])c1cccc(S(=O)(=O)Nc2nc3ccccc3nc2Nc2cccc(S(=O)(=O)N3CCCCC3)c2)c1", "inhibition": "97.6% (active)"}
{"compound": "CC(Sc1nnc2c(n1)[nH]c1ccccc12)C(=O)NC1CCCCC1", "note": "(centres undefined)", "inhibition": "30%"}
{"compound": "O=C(Nc1ccc([N+](=O)[O-])cc1)Nc1ccc(Cl)cc1F", "inhibition": "12.9%"}
{"compound": "O=[N+]([O-])c1cccc(S(=O)(=O)NCc2ccncc2)c1", "inhibition": "42.3%"}
{"compound": "COc1cc(CNc2ccc3[nH]c(=O)[nH]c3c2)ccc1OCc1ccc(F)cc1Cl", "inhibition": "28.6%"}
